Among the data in ChEMBL document CHEMBL1201862, “PubChem BioAssay data set” (2004) are GI50 values, retold here.

In all, about 58,000 sequences went through this assay and about 3,500 (6%) were called active. Rule as the data show it: active = GI50 up to about 1.1 µM and inactive = higher. These entries were drawn from the full list. Measured potencies and affinities stand elsewhere.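 Test compounds were applied to cells in 96-well plates for 48 hours at 5 doses. GI50 marks 50% less growth.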

The test system of this assay is SN12C. The assay can be described thus: NCI tumour cell line growth inhibition, 48 h.
“[Bis(aminomethyl)pentamethylenesilane]dichloropaltinum(II), CHEMBL2146202” registered a GI50 of 1.87 µM.

In the case of “[Bis(aminomethyl)pentamethylenesilane]tetrachloropaltinum(IV), CHEMBL2146204”, the GI50 is 2 µM.

Substance “[Bis(aminomethyl)tetramethylenesilane]tetrachloropaltinum(IV), CHEMBL2146189” showed a GI50 of 2.64 µM.

Turning to “cis-Bis[[(trimethylsilyl)methyl]amino]tetrachloroplatinum(IV), CHEMBL2146191”, the GI50 worked out at 13.1 µM.

“[Bis(aminomethyl)dimethylsilane]tetrachloroplatinum(IV), CHEMBL2146190” returned a GI50 of 8.45 µM.

As for “[Bis(aminomethyl)tetramethylenesilane]dichloropaltinum(II), CHEMBL2146205”, the GI50 turned out to be 23.9 µM.

As to “mu-(1,7-nanodiamine-N,N')bis-(cis-aminedichloroplatimum (II)), CHEMBL2146215”, the GI50 was 0.387 µM.

As to “[Bis(aminomethyl)dimethylsilane]dichloroplatinum (II), CHEMBL2146201”, the GI50 worked out at 32.4 µM.

In the case of “[Bis(aminomethyl)diethylsilane]tetrachloroplatinum(IV), CHEMBL2146203”, the GI50 stood at 2.34 µM.

“[Bis(aminomethyl)ethylmethylsilane]tetrachloroplatinum(IV), CHEMBL2146192”: the GI50 amounted to 4.25 µM.

On to CISPLATIN, CHEMBL11359, for which the GI50 came to 4.83 µM.
